± gives the standard deviation of the averaged measurements.
Target: GlmU (UniProt A7ZTU1)
Assay: relative enzymatic activity vs untreated control (fraction); higher = less inhibition
Settings: 100 µM; incubation time: 2 h at 37 C
Procedure: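 In vitro enzymatic inhibition assays (ProFoldin kits) for 12 purified essential E. coli enzymes or complexes, each treated with 218 active antibacterial compounds at 100 µM for 2 h at 37°C. Read-outs were fluorescence or absorbance (phosphate detection, dye binding), converted to activity via standard curves and expressed relative to untreated DMSO controls.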

Chain of GlmU (A7ZTU1 whole entry, looked up): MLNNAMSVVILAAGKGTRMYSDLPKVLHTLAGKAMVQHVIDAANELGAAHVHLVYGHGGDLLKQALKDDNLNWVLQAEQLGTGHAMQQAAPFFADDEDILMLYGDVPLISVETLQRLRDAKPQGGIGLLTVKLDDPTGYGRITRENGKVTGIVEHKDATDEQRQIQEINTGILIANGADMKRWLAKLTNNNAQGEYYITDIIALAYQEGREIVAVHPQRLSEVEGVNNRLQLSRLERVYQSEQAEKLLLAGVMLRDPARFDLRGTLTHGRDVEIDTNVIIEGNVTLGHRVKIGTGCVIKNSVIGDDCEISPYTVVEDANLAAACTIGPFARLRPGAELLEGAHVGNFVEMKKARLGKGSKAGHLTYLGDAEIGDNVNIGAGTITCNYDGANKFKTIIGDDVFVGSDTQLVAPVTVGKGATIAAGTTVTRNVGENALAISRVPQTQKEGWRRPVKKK

Question: Which relative enzymatic activity does the source give for Cc1cn(C2CC(N=[N+]=[N-])C(CO)O2)c(=O)[nH]c1=O (centres undefined) here?
Answer: 1.002 ± 0.0012

Question: For CCOC(=O)OC(C)OC(=O)C1N2C(=O)C(NC(=O)C(N)c3ccccc3)C2SC1(C)C.Cl (centres undefined), which relative enzymatic activity is on record?
Answer: 1.04 ± 0.033

Question: Cn1nnnc1SCC1=C(C(=O)[O-])N2C(=O)C(NC(=O)C(O)c3ccccc3)C2SC1.[Na+] (centres undefined) was tested. Which relative enzymatic activity did it give?
Answer: 1.16 ± 0.18

Question: How did the relative enzymatic activity turn out when CNC1C(OC2C(OC3C(O)C(O)C(NC(=N)N)C(O)C3NC(=N)N)OC(C)C2(O)CO)OC(CO)C(O)C1O.O=S(=O)(O)O (centres undefined) was run?
Answer: 0.982 ± 0.09

Question: With CON=C(C(=O)NC1C(=O)N2C(C(=O)OCOC(=O)C(C)(C)C)=C(C=Cc3scnc3C)CSC12)c1csc(N)n1 (centres undefined) as the compound, how does the relative enzymatic activity read?
Answer: 0.914 ± 0.031

Question: With COC1(NC(=O)C(C(=O)[O-])c2ccc(O)cc2)C(=O)N2C(C(=O)[O-])=C(CSc3nnnn3C)COC21.[Na+].[Na+] (centres undefined) as the compound, how does the relative enzymatic activity read?
Answer: 0.998 ± 0.085

Question: With Nc1c2ccccc2nc2ccccc12 as the compound, how does the relative enzymatic activity read?
Answer: 0.933 ± 0.059

Question: O=C1OC(=O)[C@H]2[C@@H]1[C@H]1CC[C@H]2O1 was tested. Which relative enzymatic activity did it give?
Answer: 1.07 ± 0.033

Question: Which relative enzymatic activity does the source give for CC(=O)On1cc(F)c(=O)[nH]c1=O here?
Answer: 0.977 ± 0.015

Question: For N[C@@H](C(=O)N[C@@H]1C(=O)N2C(C(=O)O)=C(Cl)CS[C@H]12)c1ccccc1, which relative enzymatic activity is on record?
Answer: 0.911 ± 0.035

Question: CC1(C)S[C@@H]2[C@H](NC(=O)[C@H](NC(=O)N3CCNC3=O)c3ccccc3)C(=O)N2[C@H]1C(=O)O was tested. Which relative enzymatic activity did it give?
Answer: 0.998 ± 0.033

Question: COc1ccc(Cc2cnc(N)nc2N)cc1OC was tested. Which relative enzymatic activity did it give?
Answer: 1.019 ± 0.0077

Question: CN1CCN(c2c(F)cc3c(=O)c(C(=O)O)cn4c3c2OCN4C)CC1 was tested. Which relative enzymatic activity did it give?
Answer: 0.97 ± 0.023

Question: How did the relative enzymatic activity turn out when O=C(O)c1cn(C2CC2)c2cc(N3CCNCC3)c(F)cc2c1=O was run?
Answer: 1.09 ± 0.16

Question: COc1cc(Cc2cnc(N)nc2N)cc(OC)c1OC was tested. Which relative enzymatic activity did it give?
Answer: 1.009 ± 0.0036

Question: With C[C@H]1[C@H](NC(=O)/C(=N\OC(C)(C)C(=O)O)c2csc(N)n2)C(=O)N1S(=O)(=O)O as the compound, how does the relative enzymatic activity read?
Answer: 1.04 ± 0.031

Question: With CC(N)O.Cc1cc(CC(C)CC(C)(C)C)n(O)c(=O)c1 (centres undefined) as the compound, how does the relative enzymatic activity read?
Answer: 1.095 ± 0.0024

Question: How did the relative enzymatic activity turn out when COc1cc2c(cc1OC)C(=O)C(CC1CCN(Cc3ccccc3)CC1)C2.Cl (centres undefined) was run?
Answer: 0.766 ± 0.067

Question: With CON=C(C(=O)NC1C(=O)N2C(C(=O)O)=C(C[N+]3(C)CCCC3)CSC12)c1csc(N)n1.[Cl-] (centres undefined) as the compound, how does the relative enzymatic activity read?
Answer: 0.969 ± 0.022

Question: CCn1cc(C(=O)O)c(=O)c2cc(F)c(N3CCNC(C)C3)c(F)c21.Cl (centres undefined) was tested. Which relative enzymatic activity did it give?
Answer: 1.09 ± 0.16

Question: For O=c1[nH]c(=O)n(C2CC(O)C(CO)O2)cc1F (centres undefined), which relative enzymatic activity is on record?
Answer: 1.09 ± 0.097

Question: CN(C)c1ccc(O)c2c1CC1CC3C(N(C)C)C(O)=C(C(N)=O)C(=O)C3(O)C(O)=C1C2=O.Cl (centres undefined) was tested. Which relative enzymatic activity did it give?
Answer: 0.955 ± 0.066

Question: How did the relative enzymatic activity turn out when C=C1c2cccc(O)c2C(=O)C2=C(O)C3(O)C(=O)C(C(N)=O)=C(O)C(N(C)C)C3C(O)C12.Cl (centres undefined) was run?
Answer: 1 ± 0.011

Question: CO/N=C(\C(=O)N[C@@H]1C(=O)N2C(C(=O)O)=C(CSc3nnnn3C)CS[C@H]12)c1csc(N)n1 was tested. Which relative enzymatic activity did it give?
Answer: 1.09 ± 0.046

Question: Nc1nc(C(=CCC(=O)O)C(=O)NC2C(=O)N3C(C(=O)O)=CCSC23)cs1 (centres undefined) was tested. Which relative enzymatic activity did it give?
Answer: 0.934 ± 0.01

Question: For NCCONC(=O)[C@@H]1CC[C@@H]2CN1C(=O)N2OS(=O)(=O)O, which relative enzymatic activity is on record?
Answer: 1.02 ± 0.082

Question: With CC[C@H]1OC(=O)C[C@@H](O)[C@H](C)[C@@H](O[C@@H]2O[C@H](C)C[C@H](N(C)C)[C@H]2O)[C@@H](CC=O)C[C@@H](C)C(=O)/C=C/[C@]2(C)O[C@H]2[C@@H]1C as the compound, how does the relative enzymatic activity read?
Answer: 1.0039 ± 0.00034

Question: Which relative enzymatic activity does the source give for N[C@@H](C(=O)N[C@@H]1C(=O)N2C(C(=O)O)=C(Cl)CC[C@H]12)c1ccccc1 here?
Answer: 1 ± 0.036

Question: With CO/N=C(\C(=O)N[C@@H]1C(=O)N2C(C(=O)O)=C(C)CS[C@H]12)c1csc(N)n1 as the compound, how does the relative enzymatic activity read?
Answer: 1.018 ± 0.0077

Question: Which relative enzymatic activity does the source give for NCC1OC(OC2C(N)CC(N)C(OC3OC(CO)C(O)C(N)C3O)C2O)C(N)CC1O (centres undefined) here?
Answer: 0.979 ± 0.048

Question: With NC(=O)N/N=C/c1ccc([N+](=O)[O-])o1 as the compound, how does the relative enzymatic activity read?
Answer: 1.006 ± 0.004

Question: Cc1nnc(SCC2=C(C(=O)[O-])N3C(=O)C(NC(=O)Cn4cnnn4)C3SC2)s1.[Na+] (centres undefined) was tested. Which relative enzymatic activity did it give?
Answer: 0.951 ± 0.036

Question: How did the relative enzymatic activity turn out when CCC=C(C(=O)NC1C(=O)N2C(C(=O)OCOC(=O)C(C)(C)C)=C(COC(N)=O)CSC12)c1csc(N)n1.Cl (centres undefined) was run?
Answer: 0.939 ± 0.024

Question: For CC(O)C1C(=O)N2C(C(=O)O)=C(SC3CNC(C(=O)N(C)C)C3)C(C)C12 (centres undefined), which relative enzymatic activity is on record?
Answer: 1.04 ± 0.19

Question: How did the relative enzymatic activity turn out when CN(C)C1C(O)=C(C(N)=O)C(=O)C2(O)C(O)=C3C(=O)c4c(O)cccc4C(C)(O)C3CC12.Cl (centres undefined) was run?
Answer: 0.9683 ± 0.0011

Question: Which relative enzymatic activity does the source give for Cc1cc(=O)c(C(=O)N[C@@H](C(=O)N[C@@H]2C(=O)N3C(C(=O)O)=C(CSc4nnnn4C)CS[C@H]23)c2ccc(O)cc2)c[nH]1 here?
Answer: 0.919 ± 0.03

Question: For CCN1CCN(C(=O)NC(C(=O)NC2C(=O)N3C(C(=O)O)=C(CSc4nnnn4C)CSC23)c2ccc(O)cc2)C(=O)C1=O (centres undefined), which relative enzymatic activity is on record?
Answer: 1.09 ± 0.17

Question: Which relative enzymatic activity does the source give for Nc1nc(/C(=N/O)C(=O)N[C@@H]2C(=O)N3C(C(=O)O)=C(/C=C4\CCN([C@@H]5CCNC5)C4=O)CS[C@H]23)ns1 here?
Answer: 0.83 ± 0.021

Question: CC(NCCCc1cccc(C(F)(F)F)c1)c1cccc2ccccc12.Cl (centres undefined) was tested. Which relative enzymatic activity did it give?
Answer: 1.08 ± 0.17

Reference: the supplement of paper PMC9446081
